Reference: PubChem BioAssay AID686970 (National Center for Advancing Translational Sciences (NCATS), 2013)
Out of some 360,000 compounds screened, about 6,000 (1.7%) were called active. About 8% were inconclusive and are not listed. This is one part of a sample in which actives are shown more often than they occur. A number with no mark means an inactive call. The call rests on the fitted dose curve; in most records, active means well fitted cell-killing curve with a large enough effect; inconclusive means small, poorly fitted or top-dose-only effect, or effect the other way; inactive means flat fitted curve, though single readings scatter.

Assay: qHTS for induction of synthetic lethality in tumor cells producing 2HG: qHTS for the HT-1080-NT fibrosarcoma cell line;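 further: NT is the 2HG producing partner of a matched IDH1 knockdown line; nearly all actives have a fitted effect of over 55% in size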;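 on activity, negative = less viability: 0% = DMSO-treated cells and -100% = media-only wells without cells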
Conditions: HT-1080-NT fibrosarcoma viability, CellTiter-Glo ATP luminescence, 48 h; series mostly up to 46.1 µM; activity, negative = less viability: at the top concentration
Summary of the method: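 Compounds were tested in concentration-response format on HT-1080-NT cells for 48 hours at 37 degrees C. Cell viability came from CellTiter-Glo luminescence; curves were classified by r2, response magnitude and activity.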
Potency means the concentration at half of the fitted maximal effect.

SMILES	activity, negative = less viability	Potency
COC(=O)[C@H](CCSC)NC(=O)Nc1ccc(OC)cc1	7.07%	–
CC(Nc1nc(C(F)(F)F)nc2ccccc12)c1cccs1 (stereo not drawn)	–	20.6 µM (active)
C[C@@H]1CN([C@H](C)CO)C(=O)CCCn2cc(nn2)CO[C@H]1CN(C)S(=O)(=O)c1ccc(Oc2ccccc2)nc1	9.83%	–
Cc1ccccc1OS(=O)(=O)c1cccc([N+](=O)[O-])c1	10.1%	–
NC(=O)CSc1nnc(NC(=O)c2ccc(Br)o2)s1	8.26%	–
Cc1cccc(C)c1NC(=O)C(c1ccc(C(F)(F)F)cc1)n1c(=O)c(-c2ccco2)nc2ccccc21 (stereo not drawn)	-22.7%	–
COc1ccc(CC(N)c2csc(NC(=O)NC(c3ccccc3)c3ccccc3)n2)cc1 (stereo not drawn)	–	23.1 µM (active)
Cc1ccc(CNC(=O)Nc2nnc([C@H]3C[C@H](O)[C@@H](CO)O3)s2)cc1	9.37%	–
CC1(Oc2ccc(Cl)cc2)CCN(Cc2csc3ccccc23)C1 (stereo not drawn)	10.5%	–
CCC(C(=O)OCC(=O)Nc1c(Cl)cc(Cl)cc1Cl)c1ccccc1 (stereo not drawn)	-5.96%	–
CCOC(=O)CNC(=O)N1c2ccccc2Sc2ccccc21	0%	–
CCN(CC)C(=O)CCC(=O)Nc1ccc(C(=O)OC)cc1	-1.07%	–
CC(NC(=S)Nc1ccccc1)C1COc2ccccc2O1 (stereo not drawn)	-2.44%	–
Cc1c2cnn(CC(=O)NCCCN3CC(C)CC(C)C3)c(=O)c2c(C)n1Cc1ccc(Cl)cc1 (stereo not drawn)	–	23.1 µM (active)
CCCNC(=O)C1(C)CCN(Cc2ccc(Cl)c(Cl)c2)C1 (stereo not drawn)	-12.1%	–
Cc1sc2ccccc2c1CNC[C@H]1O[C@@H](n2ccc(=O)[nH]c2=O)[C@H](O)[C@@H]1O	21.8%	–
CC(=O)C1C(c2cccc(Oc3ccccc3)c2)NC(=O)NC1(O)C(F)(F)F (stereo not drawn)	-1.76%	–
COc1cc(C(=O)N2CCOC23CCN(Cc2ccccc2)CC3)cc(OC)c1OC	0.0161%	–
CC(OC(=O)c1ccc(Cl)cc1O)C(=O)NCCC1=CCCCC1 (stereo not drawn)	-0.249%	–
Cc1c(CN2CCC(CO)(CCOc3ccccc3)CC2)[nH]c2ccc(Cl)cc12	–	25.9 µM (active)
COc1cccc(CN(C)CC(O)COC(c2ccccc2)c2ccccc2C)c1 (stereo not drawn)	–	23.1 µM (active)
Cc1ccc(S(=O)(=O)N2CCCCC2)cc1NC(=O)CCNC(=O)c1ccccc1Cl	5.6%	–
NC(=O)CSc1nnc(NC(=O)c2ccc3ccccc3c2)s1	10.5%	–
CN1CCN(C(=O)c2ccc(-c3cc4nc(NCc5cccnc5)n(C)c(=O)c4s3)cc2)CC1	-6.36%	–
CCc1ccccc1NC(=O)[C@@H]1CCC(=O)N1C1OC(=O)c2c1ccc(OC)c2OC (stereo partly drawn)	0%	–
C[N+](C)(C)CCNC(=O)c1c[nH]c2ccccc12	18.4%	–

SMILES	activity, negative = less viability	Potency
CCc1nc2c(OCCOc3ccccc3)cccn2c1N(C)C(=O)c1ccc(OC)cc1	0.153%	–
Cc1nc2ccccc2c(=O)n1-c1ccc(NS(=O)(=O)c2ccc(F)cc2F)cc1	0.277%	–
COc1ccc2sc(-c3ccc(N(C)C)cc3)c(-c3ccc4cc[nH]c4c3)c2c1	-7.14%	–
CC(C)C[C@H]1CNC(=S)N1C[C@H]1CCCN1C[C@H](Cc1ccc(O)cc1)N1C[C@H](Cc2ccc(O)cc2)N(CC2CCCCC2)C1=S	–	20.6 µM (active)
CC1(C(=O)NS(=O)(=O)c2ccccc2)CCN1C(=O)Cc1ccc(-c2ccccc2)cc1 (stereo not drawn)	13%	–
COCCSc1nnc(NC(=O)CCS(=O)(=O)Cc2ccccc2)s1	21.1%	–
Cc1cc(C(=O)Nc2nnc(C3CC3)s2)c(C)s1	-2.13% [at 9.24 µM]	–
COC(=O)C1C(=O)c2c([nH]c(C(=O)OCCSC)c2C)CC1C (stereo not drawn)	4.76%	–
CCOc1cc(/C=C(\C#N)c2nc(-c3cccs3)c(NC(C)=O)s2)ccc1O	–	3.26 µM (active)
O=C(C[C@H]1C[C@@H]2c3cc(NC(=O)C4CCC4)ccc3O[C@@H]2[C@H](CO)O1)NC1CCCCC1	4.93%	–
O=C(NC1CCCC1)C1CCN(C(=O)Nc2cccc(Cl)c2)CC1	3.08%	–
CC1=CC(C)(C)NC(=S)N1c1ccccc1	–	11.2 µM (active)
CC(=O)c1ccc(OCC(=O)N(C)C2CCS(=O)(=O)C2)cc1 (stereo not drawn)	14.7%	–
COCC(C)NC(=O)COc1nncc2ccccc12 (stereo not drawn)	-1.79%	–
COc1cc(/C=N/Nc2nc3ccccc3s2)ccc1O	–	20.6 µM (active)
Cc1ccc(C=O)c([B-](F)(F)F)c1	-6.9%	–
COc1ccc(C)cc1S(=O)(=O)N1CCN(S(=O)(=O)c2cc(C(=O)O)ccc2C)CC1	-3.18%	–
C=CCSC1=C(C#N)C(c2cc(Br)c(O)c(OC)c2)CC(=O)N1 (stereo not drawn)	-2.43%	–
Cc1nc(N=C(N)N)nc2c(C)cccc12	–	10.3 µM (active)
Nc1c(C(=O)NCc2ccccc2)nnn1Cc1cccc(Cl)c1	–	13 µM (active)
CCN(CC)C(=O)C1=C(C)N(Cc2ccc(F)cc2)C(=O)C(CC(=O)NC2CCCC2)C1 (stereo not drawn)	-1.24%	–
COc1ccccc1-n1c(SCC(=O)Nc2cccc(C(=O)O)c2)nnc1-c1ccccc1O	12.6%	–
CCOC(=O)C1(C)CCCN(C(=O)c2ccc(F)c(Cl)c2)C1 (stereo not drawn)	-2.76%	–
CCN1CCN(CC(=O)Nc2sc3c(c2C#N)CCC3)CC1	11.3%	–
Cc1ccc([C@H]2N[C@]3(CCCN(Cc4ccccc4)C3=O)[C@H]3C(=O)N(Cc4ccccc4)C(=O)[C@@H]23)cc1	-8.22%	–
Cc1cccc(NC(=O)C(C)SCc2ccccc2)c1 (stereo not drawn)	-15.9%	–

SMILES	activity, negative = less viability	Potency
Cc1cc(NC(=O)CSc2nnc(-c3ccco3)n2N)no1	2.26%	–
OC(c1ccccc1)c1nc(-c2cnc3ccccc3c2)cs1 (stereo not drawn)	2.55%	–
COc1ccc(CN2CCCC(CNC(=O)c3ccc(F)cc3)C2)cc1OC (stereo not drawn)	4.21%	–
Cc1nc2ccccc2nc1CC(O)(c1ccccc1)c1ccccc1	9.35%	–
O=C(Nc1nnc(S(=O)(=O)N2CCOCC2)s1)c1cccc(Br)c1	-28%	–
CN(C)C(CNC(=O)Cc1ccc([N+](=O)[O-])cc1)c1ccccc1 (stereo not drawn)	-3.4%	–
CCOC(=O)c1c(NC(=S)SC)sc(C(=O)N2CCc3ccccc3C2)c1C	-2.33%	–
COc1cccc(CNc2nc(NCc3ccccc3OC)nc3ccsc23)c1	–	23.1 µM (active)
N#CCSc1ccccc1NC(=O)CN1C(=O)NC(CCc2ccccc2)C1=O (stereo not drawn)	-11.4%	–
Cc1ccc(S(=O)(=O)N[C@H](CO)C(C)C)cc1	18.5%	–
COC(=O)Cc1ccc(OC2(C)CCN(Cc3ccc4c(c3)OCCO4)C2)cc1 (stereo not drawn)	-12%	–
CCN(CC)C(=O)C1=C(C)N(Cc2ccc(F)cc2)C(=O)C(CC(=O)NCc2cccc3ccccc23)C1 (stereo not drawn)	-8.28%	–
Cc1cc([N+](=O)[O-])ccc1NS(=O)(=O)c1ccccc1	-9.92%	–
N#CCCN(C(=O)Nc1ccc(Cl)c(Cl)c1)C1CCCCC1	-8.99%	–
CCOc1ccc(C2C(C(=O)NC)=C(C)Nc3nc4ccccc4n32)cc1OC (stereo not drawn)	21.5%	–
CCC(C(=O)OCC(=O)Nc1ccccc1-c1ccccc1)c1ccccc1 (stereo not drawn)	-1.42%	–
COc1ccc(OC)c(NC(=O)C2(C)CCN2C(=O)Cc2ccccc2)c1 (stereo not drawn)	3%	–
COc1cc2c(=O)n(C)c3ccccc3c2cc1OC	4.63%	–
CN(C)C(=O)COC(=O)c1cccc(S(=O)(=O)N2CC3(C)CC2CC(C)(C)C3)c1 (stereo not drawn)	0.341%	–
COc1ccc(NS(=O)(=O)c2ccc(C(=O)Nc3c(C)n(C)n(-c4ccccc4)c3=O)cc2)cc1	-12%	–
C=CCC[C@H](CCCCC)OC(=O)/C=C/[C@H](O)[C@@H](O)C[C@@H](O)CC=C	-23.8%	–
Cc1ccccc1S(=O)(=O)NC(=O)C1(C)CCN1C(=O)C1(c2ccccc2)CCCC1 (stereo not drawn)	13.7%	–
O=C(NC(c1ccc(-c2ccccc2)cc1)c1cnccn1)C1CCN(CCOc2ccc(Cl)cc2Cl)CC1 (stereo not drawn)	–	20.6 µM (active)
O=C(NNS(=O)(=O)c1ccc(F)cc1)c1ccc([N+](=O)[O-])cc1Cl	2.11%	–
Cc1ccc(S(=O)(=O)N[C@H]2CCC[C@@H]2O)cc1	14.8%	–
N#Cc1c(NC(=O)CCCl)sc2c1CCCCC2	–	23.1 µM (active)

SMILES	activity, negative = less viability	Potency
O=C(Cc1ccc([N+](=O)[O-])cc1)NCCS(=O)(=O)N1CCN(c2ccccc2)CC1	-2.58%	–
Cc1[nH]n(C)c(=O)c1C(=O)c1c(-c2c(Cl)cccc2Cl)noc1C	–	20.6 µM (active)
O=C(NCC(O)c1nc2ccccc2[nH]1)c1ccc(Br)cc1 (stereo not drawn)	25.9%	–
CCOc1ccc(C(CC(=O)O)NC(=O)Cc2ccccc2)cc1OC (stereo not drawn)	3.33%	–
COCCOC(=O)c1[nH]c2c(c1C)C(=O)CC(c1ccc(OC)cc1)C2 (stereo not drawn)	-0.0734%	–
CCOC(=O)CSC1=C(C#N)C(c2sccc2C)CC(=O)N1 (stereo not drawn)	–	2.51 µM (active)
CCc1nc2ccc(C(=O)Nc3ccc(OC)c(OC)c3)cn2c1N(C)C(=O)c1cccc(OC)c1	21.7%	–
COc1cccc(-n2cc(C(=O)O)c3ccccc3c2=O)c1	–	14.1 µM (active)
COc1ccccc1-c1cc2nc(NCc3cccc(Cl)c3)ccn2n1	–	inactive
O=c1c([N+](=O)[O-])cccn1Cc1ccc(F)cc1Cl	–	14.6 µM (active)
COC(=O)c1ccc2c(c1)S(=O)(=O)NC2C (stereo not drawn)	16.3%	–
CC(=O)C[C@@H]1OC[C@H](CO)N1S(=O)(=O)c1ccc(C)cc1	21.5%	–
CCCNC(=O)C1(C)CCCN(C(=O)c2cccc(OC(C)=O)c2C)C1 (stereo not drawn)	0.104%	–
Cc1cc(Br)ccc1NC(=O)CCCOc1cc(=O)n(C)c2ccccc12	-24.6%	–
CC1(C(=O)O)CCN1C(=O)/C=C/c1ccccc1 (stereo not drawn)	22%	–
O=C(C[C@H]1CC[C@@H](NC(=O)c2ccncc2)[C@@H](CO)O1)NCC1CC1	25.8%	–
COc1ccc(-c2cc(NC=O)c3ncc(-c4cccc(C(=O)N(C)C)c4)n3c2)c(OC)c1	-20.5%	–
COC(=O)[C@]12CCCCC=C1N(Cc1ccccc1)C(=O)[C@H](CC(=O)NCc1ccc(C)o1)C2	17.2%	–
COc1ccc(NC(=O)C(Br)C(C)C)cc1 (stereo not drawn)	2.27%	–
CC1=C/C(=N\OS(=O)(=O)c2ccccc2)C=CC1=O	–	20 µM (active)
COc1ccc(Nc2ccc3ccccc3c2)cc1	-25.9%	–
Cc1[nH]n(-c2ccc(Cl)cc2)c(=O)c1/C=N/n1c(C)nc2ccccc2c1=O	–	23.1 µM (active)
CCCCC(=O)NC(c1ccc(OC)c(OC)c1)c1ccc2cccnc2c1O (stereo not drawn)	–	14.6 µM (active)
O=C(O)CSc1c2c(nc3cc(C(=O)Nc4cccc(C(F)(F)F)c4)ccc13)CCCC2	12.9%	–
CCOCCCn1c(NN)nc2ccccc2c1=O	1.83%	–
